Test [1] in a line: viability loss with induced miR-34 in A549 – imaging, A549 dox-inducible miR-34, nuclei and caspase counts, primary screen (AID 1347080). Note: test concentration not given here. The settings on record: A549 miR-34 inducible, Hoechst nuclei count, 48 h.
Test [2] can be described thus: MELAS cybrid and Rieske KO viability enhancers – cell-based, MELAS cybrids, Rieske KO mouse fibroblasts, CellTiter-Glo, primary screen (AID 1508586;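 active = mean z-score across replicates of 1.96 or higher in either the MELAS or the Rieske mutant cell line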;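 note: test concentration not given here; z relative to plate mean and SD of compound and empty wells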). Conditions: low glucose. (In general: ATP-based viability assays read luminescence as a measure of living cells.)
Test [3] is described as follows: galactose survival enhancers in mitochondrial complex I cybrids – cell-based, galactose medium, ATP luminescence, primary screen (AID 1645843;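 active = z-score of at least 1.8 in each of two replicates, scored against plate mean and spread of sample wells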;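 note: positive z means more ATP and so rescue of galactose-driven cybrid death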). Conditions: complex I mutant cybrid cells, 72 h, stronger effect = higher value.
Setting [4] is: stronger effect = lower value, cell number ratio, induced over uninduced.
Setting [5] is: measured here: relative caspase fold change +Dox/-Dox.
Setting [6] is: measured here: total cells with miR-34 induction, stronger effect = lower value.
Setting [7] is: measured here: total cells without miR-34 induction.
The mark [8] stands for this setting: MELAS cybrid survival, CellTiter-Glo 48 h, stronger effect = higher value.
Where [9] appears, read: Rieske KO mouse fibroblast survival, CellTiter-Glo 72 h.

SMILES strings stand for the structures. Where “and” joins values, the source holds several entries; their conditions need not be identical. Equal entries are not always repeated. Calls of active or inactive are those of the source.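 Rule for the calls, unless noted: active = compounds whose cell count with miR-34 switched on is under 0.7 times the count with it off; inactive = the rest.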

On to `COc1cccc(-c2cccc(N)n2)c1F`, for which the fold change in test [1] (setting [4]) was 0.943 (inactive); in test [1] (setting [5]), 0.993. Further, the figures for the cell count in test [1] (setting [6]) and in test [1] (setting [7]) were 9590 and 10200, respectively. Besides, the values for the z-score in test [2] (setting [8]), in test [2] (setting [9]) and in test [3] were 0.104 (inactive), -0.26 and -0.59 (inactive), respectively.

On to `COc1ccc2c(C(=O)N(C)Cc3nonc3C)cc(-c3cnn(C)c3)nc2c1`, for which the fold change in test [1] (setting [4]) was 0.963 (inactive); in test [1] (setting [5]), 1.42. Also, the cell count amounted to 8090 in test [1] (setting [6]) and 8400 in test [1] (setting [7]). In addition, the z-score in test [2] (setting [8]) is -0.189 (inactive); in test [2] (setting [9]), -0.423; in test [3], -0.54 (inactive).

As for `O=C(O)CNC(=O)c1cccc(O)c1`, the results for the fold change in test [1] (setting [4]) and in test [1] (setting [5]) were 0.865 (inactive) and 0.603, respectively. Moreover, the cell count in test [1] (setting [6]) came to 8440; in test [1] (setting [7]), 9760. Also, the z-score is 0.669 (inactive) in test [2] (setting [8]), 0.0478 in test [2] (setting [9]) and 0.945 (inactive) in test [3].

As to `O=C1CCCc2occ(C(=O)N3CCc4[nH]nc(Cc5ccccc5)c4C3)c21`, the fold change in test [1] (setting [4]) was 0.979 (inactive); in test [1] (setting [5]), 0.441. The cell count in test [1] (setting [6]) was 9440; in test [1] (setting [7]), 9640. The z-score in test [2] (setting [8]) was -0.275 (inactive); in test [2] (setting [9]), -0.284; in test [3], -0.515 (inactive).

Turning to `O=[N+]([O-])c1ccc(-c2ccn[nH]2)cc1`, the figures for the fold change in test [1] (setting [4]) and in test [1] (setting [5]) were 0.922 (inactive) and 0.744, respectively. Further, the values for the cell count in test [1] (setting [6]) and in test [1] (setting [7]) were 8360 and 9070, respectively. Besides, the z-score was -0.915 (inactive) in test [2] (setting [8]), -0.293 in test [2] (setting [9]) and 0.59 (inactive) in test [3].

In the case of `O=C(O)COc1cccc2ccccc12`, the fold change was 0.847 (inactive) in test [1] (setting [4]) and 0.59 in test [1] (setting [5]). In addition, the cell count in test [1] (setting [6]) was determined as 7750; in test [1] (setting [7]), 9150. Moreover, the z-score in test [2] (setting [8]) was -0.276 (inactive); in test [2] (setting [9]) it was 0.135; in test [3], 0.555 (inactive).

As to `CCc1nc(NC(=O)NC(c2ccccc2)c2ccco2)nn1C` (stereo unspecified), the fold change in test [1] (setting [4]) was 0.878 (inactive); in test [1] (setting [5]), 0.916. The cell count in test [1] (setting [6]) amounted to 8500; in test [1] (setting [7]), 9680. The z-score in test [2] (setting [8]) is -0.443 (inactive); in test [2] (setting [9]), 0.186; in test [3], 1.04 (inactive).

For `CC(=O)NCCc1ccc(S(N)(=O)=O)cc1`, the results for the fold change in test [1] (setting [4]) and in test [1] (setting [5]) were 0.918 (inactive) and 0.641, respectively. Also, the cell count in test [1] (setting [6]) came to 7840; in test [1] (setting [7]) it was 8540. The results for the z-score in test [2] (setting [8]), in test [2] (setting [9]) and in test [3] were 0.668 (inactive), -0.256 and -0.065 (inactive), respectively.

As to `CCN(CC)C(=O)[C@]1(c2ccccc2)CC1CN` (stereo partly specified), the fold change is 0.994 (inactive) and 0.915 (inactive) in test [1] (setting [4]); 2.55 and 0.784 in test [1] (setting [5]). Besides, the cell count in test [1] (setting [6]) was 10600 and 8120; in test [1] (setting [7]), 10700 and 8880. Moreover, the figures for the z-score in test [2] (setting [8]), in test [2] (setting [9]) and in test [3] were -0.247 (inactive), -0.165 and 0.315 (inactive), respectively.

On to `NS(=O)(=O)c1ccc(C(=O)NCc2ccccc2)cc1`, for which the fold change in test [1] (setting [4]) was 0.871 (inactive); in test [1] (setting [5]) it was 0.5. Moreover, the cell count amounted to 8310 in test [1] (setting [6]) and 9540 in test [1] (setting [7]). Also, the results for the z-score in test [2] (setting [8]), in test [2] (setting [9]) and in test [3] were 0.51 (inactive), -0.575 and 0.795 (inactive), respectively.

As to `CC(O)Cc1cn(C2CCN(c3ncnc4nc[nH]c34)CC2)nn1` (stereo unspecified), the fold change is 0.957 (inactive) in test [1] (setting [4]) and 0.915 in test [1] (setting [5]). Moreover, the cell count in test [1] (setting [6]) worked out at 8270; in test [1] (setting [7]), 8650. Also, the z-score was -0.102 (inactive) in test [2] (setting [8]), -1.64 in test [2] (setting [9]) and -0.52 (inactive) in test [3].

As for `O=C(O)Cc1ccc(O)c([N+](=O)[O-])c1`, the fold change in test [1] (setting [4]) is 0.901 (inactive); in test [1] (setting [5]), 0.986. The results for the cell count in test [1] (setting [6]) and in test [1] (setting [7]) were 8450 and 9380, respectively. For the same compound, the z-score in test [2] (setting [8]) is 0.677 (inactive); in test [2] (setting [9]) it was 0.189; in test [3] it was 1 (inactive).

Regarding `COc1nc2ccccc2cc1-c1nnc2ccccn12`, the fold change is 0.94 (inactive) in test [1] (setting [4]) and 1.24 in test [1] (setting [5]). The cell count in test [1] (setting [6]) stood at 7160; in test [1] (setting [7]), 7610. The z-score is -0.729 (inactive) in test [2] (setting [8]), -1.23 in test [2] (setting [9]) and -0.505 (inactive) in test [3].

With `CCCc1cn(CC2CCCN(C(=O)c3nc4ncccn4n3)C2)nn1` (stereo unspecified), the results for the fold change in test [1] (setting [4]) and in test [1] (setting [5]) were 0.866 (inactive) and 1.31, respectively. Further, the cell count amounted to 9000 in test [1] (setting [6]) and 10400 in test [1] (setting [7]). Besides, the results for the z-score in test [2] (setting [8]), in test [2] (setting [9]) and in test [3] were -0.289 (inactive), -0.243 and -0.51 (inactive), respectively.

As to `CCC1OC(=O)C(C)C(OC2C[C@@](C)(OC)C(O)C(C)O2)C(C)C(OC2OC(C)CC(N(C)C)C2O)[C@](C)(OC)CC(C)C(=O)C(C)C(O)[C@]1(C)O` (stereo partly specified), the fold change was 0.943 (inactive) and 0.989 (inactive) in test [1] (setting [4]); 1.76 and 0.873 in test [1] (setting [5]). For the same compound, the cell count in test [1] (setting [6]) was 9620 and 10500; in test [1] (setting [7]) it was 10200 and 10600. The z-score in test [2] (setting [8]) is -0.386 (inactive); in test [2] (setting [9]), 0.552; in test [3], -0.175 (inactive).

Turning to `CC[C@H](C)C(=O)O[C@H]1C[C@H](O)C=C2C=C[C@H](C)[C@H](CC[C@@H]3C[C@@H](O)CC(=O)O3)[C@H]21`, the fold change in test [1] (setting [4]) was 0.872 (inactive); in test [1] (setting [5]) it was 2.14. Also, the cell count in test [1] (setting [6]) was 9300; in test [1] (setting [7]), 10700. The z-score in test [2] (setting [8]) was 0.0534 (inactive); in test [2] (setting [9]), -0.0126; in test [3], 0.555 (inactive).

In the case of `CCCn1ncc(-c2ccnc(NCc3cc(CC)no3)n2)c1C`, the fold change in test [1] (setting [4]) is 0.843 (inactive); in test [1] (setting [5]), 1.57. Also, the cell count in test [1] (setting [6]) turned out to be 6710; in test [1] (setting [7]), 7960. The z-score in test [2] (setting [8]) was -0.178 (inactive); in test [2] (setting [9]), -0.0436; in test [3] it was -0.59 (inactive).

Regarding `O=C(O)C(C(=O)O)c1ccccc1`, the fold change is 0.911 (inactive) in test [1] (setting [4]) and 0.169 in test [1] (setting [5]). Also, the cell count in test [1] (setting [6]) is 8920; in test [1] (setting [7]), 9780. Besides, the z-score is 0.44 (inactive) in test [2] (setting [8]), -0.084 in test [2] (setting [9]) and 0.49 (inactive) in test [3].

In the case of `Cc1ccc(CN2CCN(c3ncnc4sccc34)CC2=O)cc1`, the figures for the fold change in test [1] (setting [4]) and in test [1] (setting [5]) were 0.911 (inactive) and 1.87, respectively. In addition, the cell count was 4200 in test [1] (setting [6]) and 4610 in test [1] (setting [7]). Moreover, the z-score in test [2] (setting [8]) is -0.0356 (inactive); in test [2] (setting [9]) it was -0.417; in test [3], 3.8 (active).

Turning to `CC(C)(O)c1ccccc1CCC(SCC1(CC(=O)O)CC1)c1cccc(C=Cc2ccc3ccc(Cl)cc3n2)c1` (stereo unspecified), the fold change in test [1] (setting [4]) was 0.925 (inactive) and 0.834 (inactive); in test [1] (setting [5]), 1.67 and 2.27. Further, the cell count in test [1] (setting [6]) is 8950 and 7950; in test [1] (setting [7]), 9680 and 9540. The z-score in test [2] (setting [8]) is -0.195 (inactive); in test [2] (setting [9]) it was -0.136; in test [3], 0.25 (inactive).

With `NC(=O)Cc1c[nH]c2ccccc12`, the fold change is 0.914 (inactive) in test [1] (setting [4]) and 0.482 in test [1] (setting [5]). Besides, the cell count in test [1] (setting [6]) is 8170; in test [1] (setting [7]) it was 8950. Also, the z-score in test [2] (setting [8]) was 0.728 (inactive); in test [2] (setting [9]), -0.479; in test [3], 0.1 (inactive).

As to `Cn1nc(C(C)(C)C)cc1NC(=O)Cn1cc(-c2ccccc2N)cn1`, the fold change is 0.913 (inactive) in test [1] (setting [4]) and 1.7 in test [1] (setting [5]). Also, the results for the cell count in test [1] (setting [6]) and in test [1] (setting [7]) were 8250 and 9040, respectively. The z-score in test [2] (setting [8]) was 0.154 (inactive); in test [2] (setting [9]), -0.442; in test [3] it was -0.46 (inactive).

On to `COc1ccc(S(=O)(=O)N2CCN(S(=O)(=O)c3ccc4c(c3)OCCO4)CC2)cc1`, for which the fold change in test [1] (setting [4]) is 0.881 (inactive); in test [1] (setting [5]), 0.373. The cell count worked out at 8270 in test [1] (setting [6]) and 9390 in test [1] (setting [7]). In addition, the figures for the z-score in test [2] (setting [8]), in test [2] (setting [9]) and in test [3] were -0.316 (inactive), -0.269 and 0.51 (inactive), respectively.
